Reference: the supplement of paper PMC11417369
± gives the standard deviation of the averaged measurements. Over roughly 25,000 sequences, “ln(normalized median fluorescence intensity)” has its median near 7.9; the highest 2% begin near 11. The sample holds the highest values, similar sequences and a random draw of the others, so the mix is not that of the screen.

tested on: PfAP2-I AP2 domain 3 (GST-tagged); test: gcPBM binding intensity (ln(normalized median fluorescence intensity)); higher = stronger DNA binding
Method in brief: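 Using an Agilent 4 × 180k array, primer-extended double-stranded 36-bp intergenic genomic probes and negative controls were exposed for 1 h to GST-fused P. falciparum DNA-binding domains expressed in E. coli. Binding was carried out in 1× PBS with 1% milk, 0.2 mg/ml BSA, 0.5% salmon testes DNA and 0.03% Triton X-100, and protein was detected with Alexa488 anti-GST antibody and a 488 nm scan. Binding intensity is the highest Masliner-normalised natural-log median intensity across replicate spots of either probe orientation.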

| Sequence | gcPBM binding intensity (ln) |
| --- | --- |
| ACACATATGACAAATAGTACATAAATATATAAATAT [XGTACX_site7141] | 7.79 ± 0.28 |
| TAATTTTATATTAAAAGTACATAATAAAAACTATAA [XGTACX_site8779] | 7.79 ± 0.22 |
| ATATTTATTTGTTAGTGTACATACATATATATATAT [XGTACX_site1347] | 9.47 ± 0.4 |
| TAACTTAATTTTAATGCACACAATTTATATATATAT [CACACA_site6022] | 11.2 ± 0.52 |
| TATATCATATAAAACCGTACATACATACTTAATTGT [XGTACX_site6822] | 7.8 ± 0.29 |
| TATAAATTTATAAATAGTACATATATTTATATATAT [XGTACX_site6433] | 8.12 ± 0.64 |
| TGTAATAATTATTGCACGCACACAAAAACCTATAGA [CACACA_site2932] | 10.8 ± 0.88 |
| TATAATTTATTAAGGGGTACATATATTTCATGATAA [XGTACX_site5141] | 7.88 ± 0.37 |
| AAGAAAGACATTACGTGTACCAAACAACCTACCAAC [XGTACX_site4219] | 8.22 ± 0.25 |
| TATATGTATGTATGTACACACAAAAAATGGAATATA [CACACA_site3717] | 7.93 ± 0.35 |
| TTTTATTTTTTTAAATGTACACATATTAATGTAAGG [XGTACX_site319] | 7.92 ± 0.3 |
| AGACAATATCTTATTTGTACATATGTATTCCTCATA [XGTACX_site5757] | 7.88 ± 0.63 |
| TGTAATGTTTACAACACACAAATTATAAATACAAAA [CACACA_site5047] | 7.67 ± 0.59 |
| GTTTATCACAGCCACGCACACATAATATCTGTATAT [CACACA_site5929] | 8.18 ± 0.59 |
| AATAAATAGATAAGCACACAAGCATATAGACATATA [CACACA_site222] | 7.72 ± 0.49 |
| ATAGTAATGCATAAATATATATTATATATATATATA [XGTACX_negctrl_site576] | 9.21 ± 0.49 |
| TTTTTTTTTTTGTGTGCATGTGCTAGGAAAGGTAGG [TGCATGCA_site330] | 8.85 ± 0.11 |
| AAAATTTAATATAATGCACACATAAAAAAAAAATCA [CACACA_site7882] | 11.2 ± 0.76 |
| AAAAAAAAAAAAAAAGTGCATATATAAATATTGTAT [GTGCAC_site9459] | 10.1 ± 0.18 |
| TGAACAGACAAATACACACACTCAAAAAAAAAAAAG [CACACA_site7287] | 7.68 ± 0.45 |
| ATAGTTTAATTTATATGTACATATAATATTGATTTG [XGTACX_site7520] | 7.89 ± 0.41 |
| AAATAATTATTTATCACACATATGTATTTATATATA [CACACA_site4589] | 7.66 ± 0.43 |
| ATGTTCTTTAAAACCACACACCCCCCAACCCCCCTC [CACACA_site2373] | 10.6 ± 0.36 |
| AAATACTGATTTGGTTGTACATGTGCACTATATAAC [XGTACX_site3795] | 11.3 ± 0.56 |
| AATATTATATATATGGGTACTAATTCCTTTAATTTC [XGTACX_site102] | 7.45 ± 0.53 |
| AAAATTTAATATAATGCACACATAAAAAAAAATTCA [CACACA_site8640] | 10.9 ± 0.92 |
